The record followed here is PubChem BioAssay (NCI).

About 83,000 compounds went through this panel and 20% of them were active in at least one assay; those are over-represented in the sample as a whole.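 A percent growth of 40 corresponds to 60% growth inhibition; 0 means no net growth; -100 means all cells died. Active threshold: below 10.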 The source made the active and inactive calls.

This test has as its system NCI-H226 lung. The experiment in a line: NCI-60 one-dose screen, 48 h (100 = growth as untreated, 0 = no growth, -100 = all killed). The settings on record: 10 µM unless noted.
`COc1cc2[nH]c(C(=O)c3cc(OC)c(OC)c(OC)c3)c(N)c2cc1C#CC1CC1`: the growth was 50.2% (inactive).

For the compound `COc1cc2c(cc1OC)C(=O)/C(=C/c1cc(-c3ccc4c(c3)OCO4)n[nH]1)C2`, the growth is 47.1% (inactive).

Take `NS(=O)(=O)c1ccc(CCNC(=O)/C=C/c2ccc(Cl)cc2)cc1`: the growth is 107% (inactive). Take `C/C(=N/NC(N)=S)C(=O)O`: the growth is 90.1% (inactive). Consider `Cc1ccc(-c2ccc(Nc3ccccc3)nn2)cc1S(N)(=O)=O`, for which the growth was 99.2% (inactive). Then `CCC(c1ccc(OC)cc1)C(CC)c1ccc(O)c(CN2CCCCC2)c1` (stereo not drawn), with 70% (inactive); and `COc1cc(-c2cc(-c3nc4ccc(F)cc4[nH]3)[nH]n2)cc(OC)c1OC`, with -11.1% (active); and `COc1cccc(NC(=O)c2sc3nc4c(cc3c2N)C(=O)CCC4)c1`, with 74.9% (inactive). For `NC1(N)C=CC2=C(C=C1)C1(N)C3=C(C=CC(N)(N)C=C3)N2C2(N)C3=C(C=CC(N)(N)C=C3)N1C1=C2C=CC(N)(N)C=C1`, the growth was 97.7% (inactive). Under `COc1ccc(-c2nc3ccccn3c2-c2nc3ccc(Cl)cc3[nH]2)cc1` stands 90.1% (inactive). In the case of `O=c1c(CNc2ccc(S(=O)(=O)Nc3nccs3)cc2)coc2ccccc12`, the growth was 96.1% (inactive). Then `CN1CCN(c2nc(-c3cccc4ccccc34)nc3sc4c(c23)CCCCCC4)CC1`, with 74.4% (inactive).

As for `COc1ccc2nc(-c3cc(-c4cc(OC)c(OC)c(OC)c4)n[nH]3)[nH]c2c1`, the growth is -48.9% (active). Then `COc1cccc(-c2nn(-c3ccccc3)cc2-c2ccnc(NCCNS(=O)(=O)c3ccc(Cl)cc3)c2)c1`, with 41.8% (inactive); and `O=S(=O)(NCCNc1cc(-c2cn(-c3ccccc3)nc2-c2cccc(O)c2)ccn1)c1ccc(C(F)(F)F)cc1`, with 57.8% (inactive). For the compound `Cc1cc(C)c(NC(=O)c2sc3nc4c(cc3c2N)CCCC4)c(C)c1`, the growth is 78.6% (inactive). Then `C/C(=N\Nc1cc(C)c2ccccc2n1)c1ccccn1`, with -2.65% (active); and `C=C1C(=O)O[C@H]2[C@H]1CC/C(Cn1cc(-c3ccc(OC)cc3)nn1)=C\CC[C@@]1(C)O[C@@H]21`, with -44.1% (active). Under `COC(=O)[C@]12CC[C@@H](C)[C@H](C)[C@@H]1C1=CC[C@@H]3[C@@]4(C)C[C@@H](OC(C)=O)[C@H](OC(C)=O)[C@@](C)(COC(C)=O)[C@@H]4[C@H](O)C[C@@]3(C)[C@]1(C)CC2` stands 2.17% (active); under `COc1cccc(-c2nn(-c3ccccc3)cc2-c2ccnc(NCCCNS(=O)(=O)c3ccc(Cl)cc3)c2)c1`, 40.3% (inactive). Under `O=c1c(CNc2ccc(S(=O)(=O)Nc3ncccn3)cc2)coc2ccccc12` stands 103% (inactive); under `COc1ccc(-c2cc(/C=C/C(=O)c3ccc(OC)c(OC)c3)[nH]n2)cc1`, 50.9% (inactive).

In the case of `C#Cc1cc2c(N)c(C(=O)c3cc(OC)c(OC)c(OC)c3)[nH]c2cc1OC`, the growth is 50% (inactive). Then `O=S(=O)(NCCNc1cc(-c2cn(-c3ccccc3)nc2-c2cccc(O)c2)ccn1)c1ccc(F)cc1`, with 45.1% (inactive); and `c1ccc2[nH]c(-c3cc(-c4ccc5c(c4)OCO5)n[nH]3)nc2c1`, with 70.7% (inactive); and `COc1cccc(-c2nn(-c3ccccc3)cc2-c2ccnc(NCCCNS(=O)(=O)c3cccc(F)c3)c2)c1`, with 21.7% (inactive). Regarding `COc1cc(-c2cc(-c3nc4cc(Cl)c(Cl)cc4[nH]3)[nH]n2)cc(OC)c1OC`, the growth was 38% (inactive). Under `Oc1cc(/C=C/c2nc(N3CCOCC3)c3cc(Cl)c(Cl)cc3n2)cc(O)c1O` stands 85.8% (inactive). Turning to `Cc1cc(Nc2ccc(F)cc2)nc(N2CCN(c3ccnc4cc(Cl)ccc34)CC2)n1`, the growth is 57.5% (inactive). Under `COc1ccc(/C=C/C(=O)NCC(C)O)cc1` (stereo not drawn) stands 91.5% (inactive); under `COc1ccc(-c2cc(/C=C/C(=O)c3ccc(N)cc3)[nH]n2)cc1`, 24.5% (inactive). Under `CSc1ccc(N(C)c2nc(C)nc3c2CCC3)cc1` stands 55.5% (inactive); under `OCCNc1nc(Nc2ccc(Cl)c(Cl)c2)nc2ccccc12`, 61.7% (inactive); under `COc1cc(-c2cc(-c3nc4ccccc4[nH]3)[nH]n2)cc(OC)c1OC`, 14.5% (inactive). Under `O=C1CCN2C(=O)Nc3ccccc3C2C1` (stereo not drawn) stands 104% (inactive). Consider `Cc1[c-]onc1C.Cc1[c-]onc1C.[Ag].[Ag].[NH-]S(=O)(=O)c1ccc(N=Nc2cc(N=Nc3ccc(S([NH-])(=O)=O)cc3)c3c(NC(=O)C(Cl)Cl)cccc3c2OC(=O)C(Cl)Cl)cc1`, for which the growth was 94.8% (inactive). Under `Clc1ccc(Cn2cc(-c3nc4ccc(Br)nc4n3Cc3ccc(Cl)cc3)c3cccnc32)cc1` stands 77.7% (inactive); under `COC(=O)[C@]12CC[C@@H](C)[C@H](C)[C@@H]1C1=CC[C@@H]3[C@@]4(C)C[C@@H](OC(C)=O)[C@H](O)[C@@](C)(COC(C)=O)[C@@H]4[C@H](O)C[C@@]3(C)[C@]1(C)CC2`, -57.8% (active).
